Laboratory results: PubChem BioAssay AID588814 (The Scripps Research Institute Molecular Screening Center, 2011)
In all, about 360,000 compounds went through this assay and about 1,200 (0.33%) were called active.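 How the source made its calls: active means activation above the run's mean compound activation plus 3 SD (cut at about 16% in these data); inactive means the rest.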 The list comes from a sample in which actives are over-represented; it also holds similar structures and randomly drawn compounds.

These compounds were tested against Muscarinic acetylcholine receptor M1 (Homo sapiens) (UniProt P11229) (assay: CHRM1 activation via calcium signal – Fluo-8 calcium fluorescence, CHO-K1 cells, HTS, primary screen (AID 588814;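 further: peak over basal fluorescence ratio within a 140 s kinetic read after compound addition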)). Conditions: CHO-K1 hM1, Fluo-8 calcium fluorescence, agonist mode; at 3 µM; hits give high values; 0% DMSO, 100% acetylcholine EC100.
Muscarinic acetylcholine receptor M1 (Homo sapiens), sequence (P11229 whole entry, looked up): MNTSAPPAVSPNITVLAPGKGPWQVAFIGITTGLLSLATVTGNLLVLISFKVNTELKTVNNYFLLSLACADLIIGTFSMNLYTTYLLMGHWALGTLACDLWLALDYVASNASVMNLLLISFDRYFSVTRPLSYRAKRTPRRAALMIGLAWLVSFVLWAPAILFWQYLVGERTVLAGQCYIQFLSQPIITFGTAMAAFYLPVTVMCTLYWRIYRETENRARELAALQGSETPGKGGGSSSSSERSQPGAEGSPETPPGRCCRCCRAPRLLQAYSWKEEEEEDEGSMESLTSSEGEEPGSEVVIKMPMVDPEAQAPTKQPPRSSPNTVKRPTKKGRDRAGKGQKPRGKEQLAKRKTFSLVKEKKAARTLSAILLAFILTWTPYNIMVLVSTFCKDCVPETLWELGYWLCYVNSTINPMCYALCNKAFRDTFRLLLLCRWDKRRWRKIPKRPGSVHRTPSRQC

Row | SMILES | activation
1 | COc1ccccc1S(=O)(=O)c1c(C)cc(C)[nH]c1=O | -1.5% (inactive)
2 | COc1ccc(OC)c(NC(=O)c2cc(-c3cc(F)ccc3OCC3CCCO3)n[nH]2)c1 (stereo unspecified) | -6.22% (inactive)
3 | COc1ccc(CCNC(=O)/C(C#N)=C2\N=C(NC(=O)c3cccs3)c3ccccc32)cc1 | 0.74% (inactive)
4 | Cc1ccc(Cn2c(C)c(C(=O)NCc3ccccc3C(F)(F)F)sc2=O)cc1 | -6.02% (inactive)
5 | CCC(C(=O)Nc1ccc(C(C)C)cc1)c1ccccc1 (stereo unspecified) | 29.4% (active)
6 | O=c1o[nH]c(-c2ccccc2)c1N=Nc1c(F)cccc1Cl | -2.19% (inactive)
7 | CN(CC(=O)NCCc1ccc(S(N)(=O)=O)cc1)CC(=O)Nc1ccc(Cl)cc1 | -1.41% (inactive)
8 | O=C(/C=C/c1ccc(F)cc1)NC(=S)NNC(=O)c1cccnc1 | 1.15% (inactive)
9 | CC1CC(C)(C)CC2(C1)NC(=O)N(CC(=O)Nc1nccs1)C2=O (stereo unspecified) | -1.16% (inactive)
10 | Cc1ccc(NS(=O)(=O)c2cc3c(cc2C)NC(=O)CO3)cc1 | 1.51% (inactive)
11 | N#C/C(=C\c1ccc(N2CCOCC2)o1)C(=O)N1CCOCC1 | 2.53% (inactive)
12 | O=C(CN(Cc1ccccc1)C(=O)CCC(=O)Nc1ccccn1)NCCc1ccccc1 | -5.06% (inactive)
13 | COc1cc(OC)cc(C(=O)N[C@H](C(=O)OCC(=O)NC(C)c2ccccc2)C(C)C)c1 (stereo partly specified) | 18.7% (active)
14 | O=C1C(=O)N(CC2COc3ccccc3O2)c2ccccc21 (stereo unspecified) | 39.1% (active)
15 | CN1c2ccc(C=O)c3c(C=O)ccc(c23)N(C)C1(C)C | -7.9% (inactive)
16 | Cc1c[n+]([O-])ccc1[N+](=O)[O-] | -2.04% (inactive)
17 | O=C(c1ccc(CS(=O)(=O)c2ccccc2)o1)N1CCN(c2ccccc2)CC1 | -1.41% (inactive)
18 | CCCCNC(=O)CCn1c(=O)c2ccccc2n(Cc2cc(C)ccc2C)c1=O | -4.41% (inactive)
19 | COc1ccc(/C=C/C(=O)c2c(O)cc(OC)cc2OC)cc1 | -5.79% (inactive)

Row | SMILES | activation
20 | Cc1ccc(C(C)C)c(OCc2nnc(SCC(=O)Nc3nccs3)n2C)c1 | -4.42% (inactive)
21 | CCOC(=O)C1CCCN(Cc2nc(N)nc(Nc3ccc(C)cc3)n2)C1 (stereo unspecified) | 28.3% (active)
22 | CN(C(=O)CN(CCO)CC(=O)N(C)C(C)(C)Cc1ccccc1)C(C)(C)Cc1ccccc1 | 27.2% (active)
23 | COc1cc(OC)cc(C(=O)NC(C(=O)N2CCC2)C(C)C)c1 (stereo unspecified) | -2.4% (inactive)
24 | CC1CCN(C(=O)CSc2nnc(-c3ccco3)n2N)CC1 | -4.05% (inactive)
25 | COc1ccc(N2C(=O)CCC(C(=O)Nc3ccccn3)C2c2ccc(OC)c(OC)c2)cc1 (stereo unspecified) | 5.33% (inactive)
26 | COc1cc(/C=C2/SC(=S)N(Cc3ccccc3)C2=O)cc(OC)c1O | 24.3% (active)
27 | COc1cccc(CNC(=O)c2nnn(CC(=O)Nc3cc(Cl)ccc3C)c2N)c1 | 2.49% (inactive)
28 | COCCNc1ncnc2c1nc1n2CCCC1 | -3.29% (inactive)
29 | O=C(NC(c1ccc(-c2ccccc2)cc1)c1cnccn1)C1CCN(CCOc2ccc(Cl)cc2Cl)CC1 (stereo unspecified) | -1.39% (inactive)
30 | CC(C)N(C(=O)Cn1cc(SCC(=O)N2CCCC2)c2ccccc21)C(C)C | -6.14% (inactive)
31 | CCCCC(=O)NNC(=S)NC(=O)C(c1ccccc1)c1ccccc1 | 88.8% (active)
32 | CN(C(=O)COC(=O)c1ccc(Br)o1)c1c(N)n(Cc2ccccc2)c(=O)[nH]c1=O | -3.72% (inactive)
33 | CCC(=O)c1ccc(OCC(=O)OCC(=O)N2CCc3ccccc3C2)cc1 | -1.8% (inactive)
34 | CC(C)(CNC(=O)Cc1ccc(Cl)cc1Cl)N1CCOCC1 | -10.7% (inactive)
35 | CCc1nc2ccc(C(=O)Nc3cccc(OC)c3)cn2c1N(CCC(C)C)CCN(C)C | 29.4% (active)
36 | COCCCNc1nc2c(-c3cccc(C)c3)nnn2c2ccc(Cl)cc12 | -3.36% (inactive)
37 | CC(Oc1ccc2ccccc2c1)C(=O)NNC(=S)NC(=O)c1ccco1 (stereo unspecified) | 51.6% (active)
38 | COC(=O)c1ccc(CNC(=O)C2CCC(=O)N(Cc3cccc(F)c3)C2)cc1 (stereo unspecified) | -0.82% (inactive)

Row | SMILES | activation
39 | CCN1CCN(c2cc3nc(C)n(Cc4ccccc4)c(=O)c3cc2NC(=O)c2ccccc2F)CC1 | -9.45% (inactive)
40 | CCN1CCc2nc(NC(=O)c3cc(F)c(F)cc3Cl)sc2C1 | -7.11% (inactive)
41 | CC(C)(C)NC(=O)NC(=O)CN1CCC(Cc2ccccc2)CC1 | -13.3% (inactive)
42 | COc1ccc(OC)c(NC(=O)CN(Cc2ccc(Cl)cc2)S(C)(=O)=O)c1 | -5.87% (inactive)
43 | COc1ccc(C(c2nnnn2C2CCCC2)N2CCN(C/C=C/c3ccccc3)CC2)cc1 (stereo unspecified) | -7.67% (inactive)
44 | O=C(COc1ccc(Cl)cc1)NC(=S)Nc1ccccc1N1CCOCC1 | 0.8% (inactive)
45 | CCN(CC)CCCC(C)n1c2nc(=O)[nH]c(=O)c-2nc2cc(Cl)ccc21 (stereo unspecified) | 182% (active)
46 | COc1ccc(CCNc2ncnc3nc[nH]c23)cc1OC | 3.98% (inactive)
47 | O=C(NNC(=S)NCc1ccccc1)c1ccc(OC(F)F)cc1 | -4.38% (inactive)
48 | CCOC(=O)c1nnn2c3ccccc3c(=O)n(C)c12 | -1.59% (inactive)
49 | Cc1cc(=O)oc2c3c(cc(OCC(=O)NCC(O)c4ccccc4)c12)OC(C)(C)CC3 (stereo unspecified) | 0.12% (inactive)
50 | Cc1ccccc1NC(=S)NC(=O)Cc1ccc(Cl)cc1 | 29.9% (active)
51 | CCCc1nc2c(c(=O)c3ccccc3n2C)c(=O)n1C1CCCCCC1 | 55.4% (active)
52 | CCOc1ccc(S(=O)(=O)N2CCC(C(=O)NCC(=O)Nc3cccc(Cl)c3C)CC2)cc1 | -2.79% (inactive)
53 | CCOC(=O)C(CC)/C(C)=N\NC(=O)c1cccc(C)c1 (stereo unspecified) | -0.97% (inactive)
54 | COCCNc1cc(-c2ccccc2)nc2cc(-c3cccc(F)c3)nn12 | -4.59% (inactive)
55 | COC(=O)c1cc(NS(=O)(=O)c2ccc3c(c2)c(=O)n(C)c(=O)n3C)cc(C(=O)OC)c1 | -0.41% (inactive)
56 | Cc1nn(C)cc1N1C(=O)c2cccc3c(N)ccc(c23)C1=O | 44.5% (active)
